Screening results: PubChem BioAssay, The Scripps Research Institute Molecular Screening Center
CHO-K1 Ca antag – M1 antagonist counterscreen hit in parental CHO-K1 cells | ATP-induced calcium, Fluo-8 fluorescence | inhibition, % at 3 µM | 360,000 compounds, 0.6% hits | AID 602250;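 active = inhibition above a per-plate cutoff, the plate's mean sample inhibition plus 3 SD, cut at about 24% in these data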;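 note: 0% = DMSO plus EC80 ATP and 100% = DMSO alone without ATP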
M4 PAM – potentiates acetylcholine response at human M4 receptor; P08173; CHO-K1 hM4/Gqi5, Fluo-8 calcium fluorescence, ACh EC20; 0% = ACh EC20, 100% = maximal ACh; activation, % at 3 µM; 360,000 compounds, 0.4% hits; AID 624126;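 active = activation above its plate's cutoff, the mean activation of sample wells plus 3 SD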
Target sequence (P08173 whole entry, looked up): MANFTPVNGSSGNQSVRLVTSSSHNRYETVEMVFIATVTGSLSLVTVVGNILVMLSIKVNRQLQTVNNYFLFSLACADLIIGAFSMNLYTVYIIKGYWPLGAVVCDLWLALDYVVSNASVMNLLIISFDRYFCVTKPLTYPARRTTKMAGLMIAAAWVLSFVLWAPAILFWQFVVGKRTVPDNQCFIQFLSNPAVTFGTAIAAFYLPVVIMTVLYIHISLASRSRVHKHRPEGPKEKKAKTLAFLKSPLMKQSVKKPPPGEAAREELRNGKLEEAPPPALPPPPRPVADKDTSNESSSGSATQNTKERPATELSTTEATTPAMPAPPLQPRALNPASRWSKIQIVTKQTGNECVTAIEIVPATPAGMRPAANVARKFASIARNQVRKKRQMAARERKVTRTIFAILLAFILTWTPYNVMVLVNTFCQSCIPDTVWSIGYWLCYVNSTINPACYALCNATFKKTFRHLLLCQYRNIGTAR
M4 antag – CHRM4 antagonism in calcium assay; P08173; AID 624125; 360,000 compounds, 0.73% hits; inhibition, % at 3 µM; CHO-hM4 cells, ACh EC80, Fluo-8 calcium fluorescence;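 active = inhibition above its plate's cutoff, the mean inhibition of sample wells plus 3 SD, cut at about 27% in these data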;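 note: 0% = acetylcholine EC80 with DMSO and 100% = DMSO without agonist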
M1 PAM parental – M1 PAM counterscreen hit in parental CHO-K1 cells; ATP EC20, Fluo-8 calcium fluorescence; 0% at ATP EC20, 100% at ATP max; activation, % at 3 µM; 360,000 compounds, 0.02% hits;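 active = activation above the run cutoff, the mean activation of all test compounds plus 3 SD, cut at about 40% in these data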;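 note: peak over basal fluorescence ratio in a 140 s read after ATP addition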
CHRM4 agonist – CHRM4 agonism in calcium assay | P08173 | CHO-K1 hM4/Gqi5, Fluo-8 calcium fluorescence; vehicle 0%, full acetylcholine response 100% | activation, % at 3 µM | 360,000 compounds, 0.14% hits | AID 624127;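 active = activation above the run mean over all test wells plus 3 SD, cut at about 32% in these data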;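 note: peak over basal fluorescence ratio per well then scaled between controls; 0% = DMSO wells and 100% = acetylcholine at EC100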
M1 ag parental – nonselective activator or artifact in parental CHO-K1 cells. Fluo-8 calcium fluorescence; scaled to maximal ATP response, vehicle zero. activation, % at 3 µM. 360,000 compounds, 0.48% hits. AID 602248; in the data active = activation above about 15%;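 note: untransfected CHO-K1 host cells lacking M1 receptor as counterscreen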
* hit, by the source's call; · = no result shown. An excerpt weighted towards active compounds, which were near 2% of everything screened.

SMILES	CHO-K1 Ca antag	M4 PAM	M4 antag	M1 PAM parental	CHRM4 agonist	M1 ag parental
CCN(CC)S(=O)(=O)c1ccc(O)c(C(=O)OCC(=O)NC23CC4CC(CC(C4)C2)C3)c1	-8	-5	-2	-6	12	5
O=C(NC1CCCCCC1)c1cccc(N2CCCC2=O)c1	32*	-5	5	-6	1	0
CC1=CC(c2ccc(Cl)cc2)n2nc(NC(=O)CCC(=O)O)nc2N1 (centres undefined)	-4	-1	4	9	0	1
CC(C)NC(=O)Cn1cc(C(=O)C(=O)N2CCOCC2)c2ccccc21	0	-3	12	2	0	1
Cc1cccc(N2C(=O)CN=C2Nc2nc(C)cc(C)n2)c1	-11	18*	-15	9	1	0
O=C1CCCN2N=C(SCC(=O)Nc3cccc(C(F)(F)F)c3)SC2=N1	26*	-14	12	-11	14	15
CCN(CC)C(=O)CSc1nnc(-c2ccccn2)n1-c1ccccc1OC	-12	20	31*	11	2	0
CS/C(=N\S(=O)(=O)c1ccc(Cl)cc1)c1ccccc1	-11	4	-2	1	0	0
O=C(CC1C(=O)NCCN1Cc1ccc(F)cc1)NC1CCCCCCC1 (centres undefined)	-15	-15	45*	6	2	2
CCN(CC)S(=O)(=O)c1ccc(C)c(NC(=O)CNCCN(C(C)C)C(C)C)c1	-14	-4	-17	11	0	0
O=C1N(c2ccccc2)c2ccccc2[C@]12C[C@H](O)CO2	·	-1	6	·	1	·
CCN1CCN(C(=O)CN2C(=O)c3cccc4cccc2c34)CC1	-7	-1	-2	16	1	1
O=C(Nc1ccc(Cl)c(C(F)(F)F)c1)[C@@H]1CC=C[C@@H]2CCN(C3CCCCC3)C(=O)[C@@H]21	-19	13	0	9	0	0
CCOC(=O)c1sc(=S)n(-c2ccccc2Cl)c1SC	-3	-16	54*	4	-1	0
CN(C)CC(=O)N1c2ccccc2CCc2ccc(NC(=O)c3ccc(N)cc3)cc21	-11	6	-6	18	1	0
Cc1ccc(S(=O)(=O)N2CCN(C(=O)c3cc(C4CC4)nn3-c3ccccc3)CC2)cc1	-1	2	-1	13	2	1
OC(C#CCN1CCCCC1)(c1ccccc1)c1ccccc1	-9	-18	100*	18	2	2
CC1(C)CCN2CCC(C)(C)c3c(O)ccc1c32	26*	-13	26	3	30	34*
CC(=O)Nc1ccc(OCC(O)Cn2c3ccccc3c3ccccc32)c(C)c1 (centres undefined)	0	-11	27*	-18	26	7
CCN1CCN(c2ccc(NC(=O)COc3ccccc3Cl)cc2)CC1	3	-9	10	-5	1	0
COc1ccccc1Cc1c(-c2ccc(Cl)cc2)nc2ccc(Br)cn12	13	5	-9	8	-2	0
CCCCN1C[C@H](CO)Oc2cccc(F)c2S1(=O)=O	-5	6	-3	-6	1	1
CN(C)CCCOC(=O)N1c2ccccc2C=Cc2ccccc21	-14	-17	67*	19	9	4
CNC(=S)NNC(=O)c1cccn(Cc2cccc(C(F)(F)F)c2)c1=O	-5	3	-26	-3	3	1
O=C(CSc1ccc(-c2nc3ccccc3[nH]2)cn1)Nc1ccc2c(c1)OCCO2	-5	-2	0	-14	5	2
SMILES	CHO-K1 Ca antag	M4 PAM	M4 antag	M1 PAM parental	CHRM4 agonist	M1 ag parental
C[N+]1(CCOC(=O)C2(c3ccccc3)CCCC2)CCCCC1	-9	-26	97*	13	0	0
CCNc1nc(NC(C)(C)C)nc(N(C#N)CC)n1	-8	-33	61*	23	0	2
O=C(NC(NC(=S)Nc1ccc(Cl)c(Cl)c1)C(Cl)(Cl)Cl)c1ccco1 (centres undefined)	29*	-14	9	-6	9	10
COCCNC(=O)C(=O)c1c(-c2ccccc2)[nH]c2ccccc12	-13	0	-2	13	2	0
CC1CCCC(C)N1CC(O)COc1ccc(Cl)cc1 (centres undefined)	-7	-3	-9	16	3	1
C[C@H](O)[C@@H]1C(=O)N2CCc3ccc(-c4ccccc4)cc3[C@@H]2C[C@@H]1N(C)C(=O)c1cccnc1	16	3	5	-6	3	1
CCOC(=O)c1c(C)[nH]c(C(=O)N/N=C\c2ccccc2Cl)c1C	-3	-10	-12	8	10	7
COc1ccccc1Nc1nc2ccc(C)cc2cc1C#N	25*	5	-1	-6	0	0
COc1ccc(-n2c(SCc3ccc([N+](=O)[O-])cc3)nnc2-c2ccccc2)cc1	-1	-6	-1	25	0	16*
Cc1ccc(NC(=O)CN(C)C(=O)CCC(=O)N2CCOCC2)cc1	4	-4	4	11	1	1
Cc1ccc(C(=O)NC2CCN(CC(=O)Nc3ccccc3Cl)CC2)cc1	0	-1	3	5	0	16*
C/C(=N\O)c1sc(-c2ccccc2)nc1C	5	-3	5	2	1	20*
CCN(C(=O)/C=C/c1ccc2c(c1)OCO2)c1ccccc1	-16	24*	-12	25	1	1
CS(=O)(=O)c1ccc(CNC(=O)C2(C(F)(F)F)C/C(=C\Cc3ccccc3)CCCO2)cc1 (centres undefined)	-4	12	-9	3	1	0
COc1ccc(C(CC(=O)O)N2Cc3ccccc3C2=O)cc1OC (centres undefined)	-15	3	-16	-6	2	0
COc1ccc(-c2nnc(SCC(=O)NCC3CCCO3)o2)cc1 (centres undefined)	-2	-1	3	-2	0	0
COC(=O)C(Cc1ccccc1)NC(=O)C12CC3CC(CC(C3)C1)C2 (centres undefined)	0	22*	-8	13	0	-1
CCOC(=O)C1=C(Nc2ccccc2)CSC1	-13	0	-13	16	0	1
CN(C)S(=O)(=O)c1cccc(COC(=O)c2cccnc2Cl)c1	19	-2	5	-9	18	17*
O=C(NCC1CCCO1)c1ccccc1OCc1ccc(F)cc1 (centres undefined)	10	3	-6	-2	3	23*
O=S(=O)(c1ccccc1)N1CCC(Oc2ccc(-n3cnnn3)cc2)CC1	2	-12	28*	-12	26	18*
